From paper PMC7819943, “Rice protein-binding microarrays: a tool to detect cis-acting elements near promoter regions in rice”
Over roughly 35,000 sequences, “fluorescence intensity (a.u.)” has its median near 10,000; the highest 2% begin near 52,000. The full list was thinned out, with the highest values kept by preference.

Each sequence was assayed against T1, OsWOX13 (Oryza sativa, UniProt Q5QMM3 1-267) (assay: protein-binding microarray (RPBM); PBS, 2% BSA, 51.3 ng/ul salmon testes DNA, 50 uM zinc acetate, 200 nM TF, 25 C, 1 h; high values mean tight binding). Conditions: protein: recombinant; tags: N-terminal polyhistidine and DsRed monomer fusion (pET32a); label: CyDye5-dUTP incorporated in the synthesized complementary strand; 3' TTTTT single-stranded linker to array surface; dsDNA, one strand shown.
T1 sequence: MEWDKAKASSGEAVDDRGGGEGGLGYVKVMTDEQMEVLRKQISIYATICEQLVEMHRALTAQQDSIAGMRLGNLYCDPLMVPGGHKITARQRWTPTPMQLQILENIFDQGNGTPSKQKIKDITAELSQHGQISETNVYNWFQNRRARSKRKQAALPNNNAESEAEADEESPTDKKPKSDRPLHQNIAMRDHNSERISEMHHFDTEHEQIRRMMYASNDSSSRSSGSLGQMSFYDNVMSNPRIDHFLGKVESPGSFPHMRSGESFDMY
In short: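 Per-feature fluorescence intensity (arbitrary units), read on an Axon 4000B scanner, is the binding signal. Transcription factors carrying an N-terminal polyhistidine tag and DsRed fusion were expressed in E. coli BL21-CodonPlus and purified on Ni–NTA. A custom Agilent array, made double-stranded by primer extension with Cy5-dUTP and blocked with 2% BSA, was incubated with 200 nM protein in PBS, 2% BSA, salmon testes DNA and 50 µM zinc acetate at 25 °C for 1 h and then washed.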

Row | Sequence | binding signal
1 | CCCTTGATTTACTTGATAATTTGTTATAGGTCCCTATCCCCGGAGTCACCTAGTGCAG | 53400 fluorescence intensity (a.u.)
2 | AGCTGTTCCAATTATGAACTCACTAACTTTACATAGAGGTCGGAGTCACCTAGTGCAG | 3650 fluorescence intensity (a.u.)
3 | ATACTTGACAGGTTTTATGCATATAAGAAAATCTGTTTAACGGAGTCACCTAGTGCAG | 7520 fluorescence intensity (a.u.)
4 | CAAATGTAATTTCGCACTATTCTTATCTAATGTTTGACATCGGAGTCACCTAGTGCAG | 4370 fluorescence intensity (a.u.)
5 | ATAATTAGACTTCTTGTTGCCTTCACCTATTTTAACACATCGGAGTCACCTAGTGCAG | 13000 fluorescence intensity (a.u.)
6 | CTCCGGTTTAATTTTAATTGATGTTTTGGACAATGGCACGCGGAGTCACCTAGTGCAG | 44900 fluorescence intensity (a.u.)
7 | ATGGATATAAATTGATGAGTACAGTCCTGAGAACTGCAAGCGGAGTCACCTAGTGCAG | 32600 fluorescence intensity (a.u.)
8 | TTACATTAGCAATTGATTGCTCTTATTTGACCATGATGTTCGGAGTCACCTAGTGCAG | 31500 fluorescence intensity (a.u.)
9 | TTTTGAAATTTCAGATTATTTTGTGTGGTTTTGTAATTTGCGGAGTCACCTAGTGCAG | 4570 fluorescence intensity (a.u.)
10 | ATGATTAATTATTATTTTAGTGATATGCGATATACTCGTGCGGAGTCACCTAGTGCAG | 65000 fluorescence intensity (a.u.)
11 | AGGATCAAAATTGCATGATTTTGTATAGTTTAGGGATGAACGGAGTCACCTAGTGCAG | 3210 fluorescence intensity (a.u.)
12 | TAGATACGAAAATTAATTGGAATTTTGGATTTGGATGGGACGGAGTCACCTAGTGCAG | 24500 fluorescence intensity (a.u.)
13 | ACTCATGCTTACTTGATTGATAGTGGAAGAACCTTTTCTTCGGAGTCACCTAGTGCAG | 28200 fluorescence intensity (a.u.)
14 | TATTGATTAAACATAATGGTCTCACAATATTTTAGTTACCCGGAGTCACCTAGTGCAG | 27300 fluorescence intensity (a.u.)
15 | AATAATAATTAATTATAGTAATTAATCATTAATTTTGTACCGGAGTCACCTAGTGCAG | 64100 fluorescence intensity (a.u.)
16 | TCAAAATTGGAAGTTTGATTGAAATTGGAACGATGTGACGCGGAGTCACCTAGTGCAG | 61400 fluorescence intensity (a.u.)
17 | TAGTTTTGTAAATGATTGAAATTTTCTAGTGTTAAATAGGCGGAGTCACCTAGTGCAG | 34800 fluorescence intensity (a.u.)
18 | TCTCCGTCCCCATCACCCTCGCAATTACTCCACCCGCCGGCGGAGTCACCTAGTGCAG | 5550 fluorescence intensity (a.u.)
19 | GATGAACATTGATTTGCTCGGATCTTGGATGCTGTTTGTGCGGAGTCACCTAGTGCAG | 20800 fluorescence intensity (a.u.)
20 | TTGATTGAGATGTGACTGGAAAGGTGTGTCAGTGCAGGCACGGAGTCACCTAGTGCAG | 56800 fluorescence intensity (a.u.)
21 | CTGCCTGTAAATTTCTGTGATTTGATGTTTGCCTCTGTTGCGGAGTCACCTAGTGCAG | 11300 fluorescence intensity (a.u.)
22 | CTAATTTTATGGTTAATGGACACGATTTAATCTAGACTCTCGGAGTCACCTAGTGCAG | 13800 fluorescence intensity (a.u.)

Row | Sequence | binding signal
23 | GGTTTAATTAATTAATCGCGCCAACCCAGATGCTAATCAGCGGAGTCACCTAGTGCAG | 50200 fluorescence intensity (a.u.)
24 | AGCCAATCAGAATCCAAATAAAACATTCTTGCAGCAGGCGCGGAGTCACCTAGTGCAG | 15900 fluorescence intensity (a.u.)
25 | TAGATAGATTTAGTTTTGATAATGGATAGAGATATTGCCCCGGAGTCACCTAGTGCAG | 11600 fluorescence intensity (a.u.)
26 | ATAATAAATATATTTACATTTAGACCCTCGATGTGTCATCCGGAGTCACCTAGTGCAG | 3230 fluorescence intensity (a.u.)
27 | TGCTTTGATTTTACGTCACATACACATGGTGATGCTTCAACGGAGTCACCTAGTGCAG | 6250 fluorescence intensity (a.u.)
28 | TAATGGTTTTCAGACAAATGGATAATTAAGCTGATAGCGACGGAGTCACCTAGTGCAG | 65400 fluorescence intensity (a.u.)
29 | TGAATAATTGACAATTTAACCAGACCATTAATTAATTGTTCGGAGTCACCTAGTGCAG | 62400 fluorescence intensity (a.u.)
30 | AAAATTGAAAGTTTGATTGAAATTAGAACGATGTGACGAACGGAGTCACCTAGTGCAG | 35500 fluorescence intensity (a.u.)
31 | ATTAATCGCTAATTAGGATAATTAATCACTAATTAGTATTCGGAGTCACCTAGTGCAG | 43700 fluorescence intensity (a.u.)
32 | GTTTAATGATAAATCTAGTAATATTAATTTTACATGATTGCGGAGTCACCTAGTGCAG | 25600 fluorescence intensity (a.u.)
33 | ATCTAAGCTCATCTCAACCAATCACAACCATCGTTGATTTCGGAGTCACCTAGTGCAG | 3410 fluorescence intensity (a.u.)
34 | TTACTCGTCAATCCACCGATTACAGCTATCTCAAACGGAGCGGAGTCACCTAGTGCAG | 8630 fluorescence intensity (a.u.)
35 | ATAATTGAGTAGATAATCCTTGCAATAATCCGCTCAATAACGGAGTCACCTAGTGCAG | 8180 fluorescence intensity (a.u.)
36 | AAATTAACTTAATTAATAAGTTGAGCAGCCTGTAGGCCTTCGGAGTCACCTAGTGCAG | 17500 fluorescence intensity (a.u.)
37 | AACCATGTTTGACTCAACATAATTAGTGCGACAAACCGCACGGAGTCACCTAGTGCAG | 4590 fluorescence intensity (a.u.)
38 | TCAGCTAATCAGCTAACTGGTCCTTTTCCTACTTCCCTTGCGGAGTCACCTAGTGCAG | 8010 fluorescence intensity (a.u.)
39 | TATGATTCTTTTCTAAAAGATTGATACGACATATCAATATCGGAGTCACCTAGTGCAG | 5300 fluorescence intensity (a.u.)
40 | GAACAGGTAATTTAAAATTGATGGAGTTCATAGGATGTCACGGAGTCACCTAGTGCAG | 24200 fluorescence intensity (a.u.)
41 | ATATATATATATATATATATATATATATTATCGCTAATAACGGAGTCACCTAGTGCAG | 31200 fluorescence intensity (a.u.)
42 | ATTGATTTGATTGTATTCATAATCATACAATTATCTTAGCCGGAGTCACCTAGTGCAG | 65200 fluorescence intensity (a.u.)
43 | GACTTGACTAATTGATTTGTGTAGATTTCTAAAAGCAAGGCGGAGTCACCTAGTGCAG | 58600 fluorescence intensity (a.u.)
